Pf Dd2 inh: qHTS Primary assay for Inhibitors of Plasmodium falciparum Dd2 growth in vitro | P. falciparum Dd2 growth, SYBR Green, 72 h | Potency, µM (top dose mostly 28.9 µM), usual class: inhibitors | 4.3% of 120,000 active | AID 1347417, 2020; active means well fitted inhibition curve with a large enough effect; further: nearly all actives have a fitted effect of over 65% in size
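Infected erythrocytes (Dd2, 0.3% parasitemia, 2.5% hematocrit final) are added to compound in RPMI-1640/Albumax II medium, grown 72 h at 37C in low oxygen, then lysed with saponin/Triton-X containing SYBR Green and read by fluorescence.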
Of the large screens only hits and unclear results are named; the others gave an inactive call. This is one part of a sample in which hits are shown more often than they occur.

COc1ccc(CN2Cc3[nH]cnc3C[C@H]2C(=O)N(C)Cc2ccccc2)c2ccccc12	Pf Dd2 inh 5.62µM
O=C1CN(C(=O)COc2ccc(Cl)cc2)C(c2ccc(F)cc2)c2cc(Cl)ccc2N1 (configuration not stated)	Pf Dd2 inh 10µM
CC(C)C[C@@H]1N[C@H](C(=O)NCc2ccccn2)Cc2cn(Cc3ccncc3)c3cccc1c23	none
CCOC(=O)c1c(NC(=O)CS(=O)(=O)c2ccc(C)cc2)sc2c1CCCCC2	none
Cc1cc(C(=O)N[C@H]2CCOC[C@H]2C2CCOCC2)cc2sc(N)nc12	none
CCOc1ccccc1CN1CCC2(CCN(C(C)=O)CC2)Oc2ccccc21	none
COCCN(C)Cc1c(C(=O)N(C)Cc2ccccc2)nc2ccccn12	none
CCCCOc1ccc(C(=O)N2CCC(c3n[nH]c(=O)n3-c3ccc(C)cc3)CC2)cc1	none
CC(=O)Nc1ccc(CN2C(=O)OC3(CCN(Cc4ccc(C#N)cc4)CC3)C2(C)c2ccccc2)cc1 (configuration not stated)	none
CN(Cc1ccc(C(F)(F)F)cc1)C1CCc2ccccc21 (configuration not stated)	none
O=C(N1CCCC1)N1CCN(c2cc(Cl)ncn2)C(=O)C1	none
CC(C)CN1C(=O)c2ccccc2C(C(=O)NC(C)C)C12CCCC2 (configuration not stated)	none
CCOc1ccc(C(=O)Nc2ccc3ncnc(N4CCCCC4)c3c2)cc1	none
Fc1ccccc1N1CCN(c2ncc3c(n2)CCN(Cc2cc(Br)cs2)C3)CC1	none
CS(=O)(=O)N(Cc1cccnc1)C1CN(C(=O)c2ccc3ccccc3n2)C1	none
CCOC(=O)c1cnc2ccc(C)cc2c1Nc1ccc(N(CC)CC)cc1	Pf Dd2 inh 4.47µM
Cc1cccc(NC(=O)CSc2ccc(-c3sc(-c4ccccc4)nc3C)nn2)c1C	none
C[S+](=O)([O-])c1ccc(-c2nc(C(=O)N3CCCC3)n3ccncc23)cc1	Pf Dd2 inh 13µM
Cc1noc(C)c1S(=O)(=O)NCCc1noc(-c2ccccc2)n1	none
COc1cccc(NC(=O)c2sc3nc(C)c(C(=O)Nc4ccc(C)cc4C)c(-c4ccc(Br)cc4)c3c2N)c1	Pf Dd2 inh 8.9µM
CC(=O)N1CCC(NC[C@H]2O[C@@H]3C[C@@H](CC(=O)N4CCC(F)(F)C4)O[C@@H]3[C@@H]2O)CC1	none
COCc1nc(C2CCN(C(=O)NCC(=O)OC)C2)no1 (configuration not stated)	none
CCn1nccc1C(=O)N1C[C@@H](Oc2cccnc2)C[C@H]1C(=O)NCCOC	none
Cc1ccc(-c2c(CN3CCN(c4cc(C)ccc4C)CC3)csc2C)cc1	Pf Dd2 inh 10µM
O=Cc1cccc(Oc2ncnc3ccccc23)c1	none
Cc1nn(-c2ccc(C(F)(F)F)cc2)c(C)c1[C@@H]1C=C[C@@H](NC(=O)NC(C)C)C1	none
O=C(c1csc(-c2cccs2)n1)N1CCCC1c1nc2ccccc2[nH]1 (configuration not stated)	none
O=C1COc2ccc(NCc3cccs3)nc2CN1CCOc1ccccc1	none
COc1cccc(Cn2c(=O)n(CC3CCC(C(=O)N4CCOCC4)CC3)c(=O)c3sccc32)c1 (configuration not stated)	Pf Dd2 inh 8.9µM
COc1ccc(CC(=O)NC2CCCN(c3cc(-c4ccc(OC)cc4)[nH]n3)C2)cc1 (configuration not stated)	none
COc1ccc(-c2cc(-c3ccc(OC)nc3)cn3cncc23)cc1	Pf Dd2 inh 2.51µM
CCc1ocnc1C(=O)N1CCC(C(=O)O)(n2cc(C)cn2)CC1	none
CNCC(=O)N1CCC(Cc2cccc(C(N)=O)c2)C1 (configuration not stated)	none
Cc1ccc(CN2CCC(CNc3nccc(-c4ccccn4)n3)CC2)o1	none
CCCS(=O)(=O)N1CCC2(CC1)CC(=O)N(Cc1cc(F)cc(F)c1)C2	none
CC(C)N1CCC(N2C[C@@H](CO)[C@H](c3nc(C4CC4)no3)C2)CC1	none
CCOc1ccc(CN2C(=O)c3ccccc3Sc3ccc(C(=O)NC4CCC(C)CC4)cc32)cc1 (configuration not stated)	Pf Dd2 inh 11.2µM
O=C(CN1CCNCC1)NCc1nc(-c2cccc(F)c2)c(-c2ccccn2)[nH]1	none
COc1ccc(-c2cc(N3CCCC(NC(=O)C4CCCCC4)C3)n[nH]2)cc1 (configuration not stated)	none
COc1cccc(NC(=O)c2sc3nc(C)c(C(=O)Nc4ccc(C)cc4C)c(-c4sccc4C)c3c2N)c1	Pf Dd2 inh 2.24µM
CCC(O)c1cc2n(n1)CCN(c1ncc(F)c(N3CCOCC3)n1)C2 (configuration not stated)	none
COc1ccc(NC(=O)c2c(NCc3ccc(OC)c(OC)c3OC)sc3c2CCC3)c(OC)c1	Pf Dd2 inh 10µM
COCCC1(NC(=O)C2CC2)CCN(S(=O)(=O)c2c(C)noc2C)CC1	none
CN1CCN(Cc2nnc(C3CCN(C(=O)C4(N)CC4)CC3)n2C)CC1	none
Cn1ncc(N2CCN(CC3(O)CNCCOC3)CC2)cc1=O (configuration not stated)	none
CCn1ccc(C(=O)N2CC(c3nnc(-c4ccc(C)cc4)o3)C3(CCOCC3)C2)n1 (configuration not stated)	none
Cc1nn(C)c(C)c1CCN(C)Cc1ccc(=O)n(C)c1	none
CC(C)c1ccc(C(=O)N2CC(C(=O)N(C)C)C3(CCOCC3)C2)cc1 (configuration not stated)	none
COc1cc(CCC(=O)N2C[C@@H](CN3CCN(C)CC3)[C@@H](CO)C2)ccc1C	none
Cc1ccsc1C(=O)N1CCC2(CC1)NC(=O)N(c1ccccc1)N2	none
Cc1nc(C2CCN(C(=O)C3(C(N)=O)CC3)CC2)cc(N2CCOCC2)n1	none
CCCN(C)C(=O)c1onc(-c2ccc(F)cc2)c1[C@H](C)O	none
Cc1c(O)cccc1C(=O)N1CCCn2nc(C(=O)NCCN(C)C)cc2C1	none
CCc1nc2c(c(-c3ccc(OC)cc3)n1)CN([S+](=O)([O-])c1cccc(C(F)(F)F)c1)CC2	none
COc1ccc(Nc2c3c(nc4ccc(NC(=O)/C=C/c5cc(OC)c(OC)c(OC)c5)cc24)CCCC3)cc1OC	Pf Dd2 inh 2.5µM
Cc1ccn(CCC(=O)N2CCCC2C(=O)Nc2cccc(-n3cccn3)c2)n1 (configuration not stated)	none
Fc1ccccc1N1CCN(c2ncc3c(n2)CCN(Cc2ccc(Br)s2)C3)CC1	none
C=CCC1(C(=O)O)CCCN(Cc2cnc(NCc3ccccc3)nc2)C1 (configuration not stated)	none
COc1cccc([S+](=O)([O-])N2CCc3nc(C4CC4)nc(-c4ccc(Cl)cc4)c3C2)c1	none
O=C(c1ccc(C(F)(F)F)cc1)N1CCC2(CN[S+](=O)([O-])c3cccnc3O2)C1 (configuration not stated)	none
COc1ccc(CN2CCc3nc(N4CCOCC4)[nH]c(=O)c3CC2)c(OC)c1OC	none
CN(C)C[C@@H]1CN(C)C[C@H]1NC(=O)c1cc(Cl)ccc1F	none
CCCCCC(=O)N1CC[C@@H](CC(=O)O)[C@@H](CC)C1	none
CCc1cccc(-n2nnnc2N2CCN(C(=O)CCc3ccccc3)CC2)c1	none
COC(=O)c1c(NC(=O)COc2cccc(C(F)(F)F)c2)sc2c1CCCC2	none
Cc1[nH]c2c(c1C(=O)NC1CC(c3nnc(CN(C)C)n3C)C1)C(=O)CCC2 (configuration not stated)	none
CN1CCC2(CC1)CN(C(=O)CCc1ccccc1)Cc1ccccc1O2	Pf Dd2 inh 1µM
COc1ccc(-c2cn3c(n2)sc2cc(C(=O)Nc4ccc(C)cc4C)ccc23)cc1	none

Assay outcomes deposited in PubChem by National Center for Advancing Translational Sciences (NCATS).
